“And” between values parts separate entries of the source, which are not always exact repeats. Equal values may be shown once. Results filed as inconclusive are left out. The source made the active and inactive calls. Calls come from the whole dose curve; as a rule, active = well fitted inhibition curve with a large enough effect; inconclusive = small, poorly fitted or top-dose-only effect; inactive = flat fitted curve, though single readings scatter.
Assay: Drug repurposing screens with cells derived from glioblastoma tumor samples (AID 1345199); note: nearly all actives have a fitted effect of over 40% in size
Settings: GBM patient neurospheres viability, ATP luminescence, 48 h; at 46 µM (top of the series); tumour line A
In short: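 Four patient lines of CD133+ GBM neurospheres were screened at several concentrations; hits were retested in those lines plus three slower-growing GBM lines, using 48-hour treatment and ATP-based viability.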
% is set by controls: 0 for no effect and ±100 for the full control effect.

| SMILES | activity, negative = cell killing |
| --- | --- |
| COc1ccc(Cl)cc1C(=O)NCCc1ccc(S(=O)(=O)NC(=O)NC2CCCCC2)cc1 | -29% (inactive) |
| O=C1O[C@H]([C@@H](O)CO)C(O)=C1O | -0.597% (inactive) |
| Cc1cccc(Nc2cc(Cl)nc(SCC(=O)O)n2)c1C | -33.3% (inactive) |
| Cc1cc2nc3c(=O)[nH]c(=O)nc-3n(C[C@H](O)[C@H](O)[C@H](O)CO)c2cc1C | -12.8% (inactive) and -5.49% (inactive) |
| CCCOC(=O)c1ccccc1 | -26.7% (inactive) |
| C[C@@H](O)[C@H](N)C(=O)O | -29.7% (inactive) |
| NC(=O)N/N=C/c1ccc([N+](=O)[O-])o1 | -13.9% (inactive) |
| Cc1ncc(COP(=O)(O)O)c(C=O)c1O | -18.9% (inactive) |
| O=C1NC(=O)[C@@]2(CCOc3ccc(F)cc32)N1 | -16.6% (inactive) |
| C[C@H](NC(CCc1ccccc1)C(=O)O)C(=O)N1CCC[C@H]1C(=O)O (some centres undefined) | -1.54% (inactive) |
| O=C1NS(=O)(=O)c2ccccc21 | -6.92% (inactive) |
| CCCCc1ncc(/C=C(\Cc2cccs2)C(=O)O)n1Cc1ccc(C(=O)O)cc1 | -19.8% (inactive) |
| OCC(CO)N[C@H]1C[C@](O)(CO)[C@@H](O)[C@H](O)[C@H]1O | -13.3% (inactive) |
| O=C(O)CC(O)C(=O)O (centres undefined) | -24.7% (inactive) |
| Nc1ccc(S(=O)(=O)Nc2nccs2)cc1 | -21.1% (inactive) |
| CC(O)COc1ccccc1 (centres undefined) | -19.2% (inactive) |
| Cc1cccc(C)c1NC(=O)CN(CC(=O)O)CC(=O)O | -11.4% (inactive) |

Same assay, conditions: GBM patient neurospheres viability, ATP luminescence, 48 h; at 46.1 µM (top of the series); tumour line C

| SMILES | activity, negative = cell killing |
| --- | --- |
| COc1ccc(Cl)cc1C(=O)NCCc1ccc(S(=O)(=O)NC(=O)NC2CCCCC2)cc1 | -8.3% (inactive) |
| COc1ccc2cc1Oc1cc3c(cc1OC)CC[N+](C)(C)[C@H]3Cc1ccc(cc1)Oc1c(OC)c(OC)cc3c1[C@@H](C2)[N+](C)(C)CC3 | -3.48% (inactive) |
| CC[C@@]1(c2ccccc2)NC(=O)N(C)C1=O | 9.18% (inactive) |
| O=C1O[C@H]([C@@H](O)CO)C(O)=C1O | -3.99% (inactive) and -11% (inactive) |
| Cc1cccc(Nc2cc(Cl)nc(SCC(=O)O)n2)c1C | 0.18% (inactive) |
| Cc1cc2nc3c(=O)[nH]c(=O)nc-3n(C[C@H](O)[C@H](O)[C@H](O)CO)c2cc1C | -0.108% (inactive) and 21.1% (inactive) |
| O=c1cc[nH]c(=S)[nH]1 | -27.1% (inactive) |
| COc1cc(C)c(Cc2cnc(N)nc2N)cc1OC | -26.1% (inactive) |
| CCCOC(=O)c1ccccc1 | -15.4% (inactive) |
| CN1[C@@H]2CC[C@H]1CC(OC(=O)C(O)c1ccccc1)C2 (some centres undefined) | 11.2% (inactive) and -12.9% (inactive) and 5.16% (inactive) |
| C[C@@H](O)[C@H](N)C(=O)O | 2.15% (inactive) |
| NC(=O)N/N=C/c1ccc([N+](=O)[O-])o1 | 14.2% (inactive) |
| CC(C)(O)c1ccccc1CC[C@@H](SCC1(CC(=O)O)CC1)c1cccc(/C=C/c2ccc3ccc(Cl)cc3n2)c1 | -19.5% (inactive) |
| CC(CN1c2ccccc2Sc2ccccc21)N(C)C (centres undefined) | -1.52% (inactive) |
| Cc1ncc(COP(=O)(O)O)c(C=O)c1O | 13% (inactive) |
| O=C1NC(=O)[C@@]2(CCOc3ccc(F)cc32)N1 | -0.68% (inactive) |
| Cc1c(O)cccc1C(=O)N[C@@H](CSc1ccccc1)[C@H](O)CN1C[C@H]2CCCC[C@H]2C[C@H]1C(=O)NC(C)(C)C | 0.268% (inactive) |
| CCN(CC)C(=O)Nc1ccc(OCC(O)CNC(C)(C)C)c(C(C)=O)c1 (centres undefined) | -24.6% (inactive) |
| O=C(O)COc1nn(Cc2ccccc2)c2ccccc12 | -16.4% (inactive) |
| Nc1ccc(S(=O)(=O)Nc2ccccc2)cc1 | -16.6% (inactive) |
| C[C@H](NC(CCc1ccccc1)C(=O)O)C(=O)N1CCC[C@H]1C(=O)O (some centres undefined) | -2.05% (inactive) |
| O=C1NS(=O)(=O)c2ccccc21 | -6.41% (inactive) |
| CCCCc1ncc(/C=C(\Cc2cccs2)C(=O)O)n1Cc1ccc(C(=O)O)cc1 | -1.88% (inactive) |
| OCC(CO)N[C@H]1C[C@](O)(CO)[C@@H](O)[C@H](O)[C@H]1O | -4.04% (inactive) |
| CNC(=O)Oc1ccc2c(c1)[C@]1(C)CCN(C)[C@@H]1N2C | -13.5% (inactive) |
| O=C(O)CC(O)C(=O)O (centres undefined) | -13.6% (inactive) |
| O=C(O)[C@@H]1CSCN1 | -12.1% (inactive) |

Reference: PubChem BioAssay (NCATS)
